# Experiments:
# [1] = molecular target: Protein kinase C alpha type (Homo sapiens) (UniProt P17252); details: at 1 µM
# [2] = molecular target: Protein kinase C alpha type (Homo sapiens) (UniProt P17252); details: at 10 µM
# [3] = molecular target: Protein kinase C beta type (Homo sapiens) (UniProt P05771); details: at 1 µM
# [4] = molecular target: Protein kinase C beta type (Homo sapiens) (UniProt P05771); details: at 10 µM
# [5] = molecular target: Protein kinase C beta type (Homo sapiens) (UniProt P05771); details: at 1 µM; remark: listed apart in the source
# [6] = molecular target: Protein kinase C beta type (Homo sapiens) (UniProt P05771); details: at 10 µM; remark: listed apart in the source
# [7] = molecular target: Protein kinase C gamma type (Homo sapiens) (UniProt P05129); details: at 1 µM
# [8] = molecular target: Protein kinase C gamma type (Homo sapiens) (UniProt P05129); details: at 10 µM
# [9] = molecular target: Protein kinase C delta type (Homo sapiens) (UniProt Q05655); details: at 1 µM
# Sequence of Protein kinase C delta type (Homo sapiens) (Q05655 whole entry, looked up): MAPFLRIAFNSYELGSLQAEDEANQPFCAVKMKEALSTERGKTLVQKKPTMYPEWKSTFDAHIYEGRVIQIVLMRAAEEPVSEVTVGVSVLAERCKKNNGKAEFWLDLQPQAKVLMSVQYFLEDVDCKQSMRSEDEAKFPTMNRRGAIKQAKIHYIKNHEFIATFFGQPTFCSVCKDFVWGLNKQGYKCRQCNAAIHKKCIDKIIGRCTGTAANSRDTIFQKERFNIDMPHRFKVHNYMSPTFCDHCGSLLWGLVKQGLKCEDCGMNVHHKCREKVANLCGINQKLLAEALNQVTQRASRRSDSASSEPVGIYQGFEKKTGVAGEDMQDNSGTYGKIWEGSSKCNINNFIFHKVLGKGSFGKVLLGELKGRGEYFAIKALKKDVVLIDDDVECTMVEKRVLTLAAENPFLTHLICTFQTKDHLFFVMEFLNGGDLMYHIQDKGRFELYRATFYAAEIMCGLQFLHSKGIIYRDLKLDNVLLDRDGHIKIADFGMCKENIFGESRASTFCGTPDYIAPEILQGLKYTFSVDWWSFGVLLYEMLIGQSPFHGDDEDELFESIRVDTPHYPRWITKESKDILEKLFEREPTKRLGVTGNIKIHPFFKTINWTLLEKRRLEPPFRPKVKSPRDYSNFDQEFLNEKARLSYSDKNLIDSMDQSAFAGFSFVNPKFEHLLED
# [10] = molecular target: Protein kinase C delta type (Homo sapiens) (UniProt Q05655); details: at 10 µM
# Sequence of Protein kinase C beta type (Homo sapiens) (P05771 2-671 limits assumed): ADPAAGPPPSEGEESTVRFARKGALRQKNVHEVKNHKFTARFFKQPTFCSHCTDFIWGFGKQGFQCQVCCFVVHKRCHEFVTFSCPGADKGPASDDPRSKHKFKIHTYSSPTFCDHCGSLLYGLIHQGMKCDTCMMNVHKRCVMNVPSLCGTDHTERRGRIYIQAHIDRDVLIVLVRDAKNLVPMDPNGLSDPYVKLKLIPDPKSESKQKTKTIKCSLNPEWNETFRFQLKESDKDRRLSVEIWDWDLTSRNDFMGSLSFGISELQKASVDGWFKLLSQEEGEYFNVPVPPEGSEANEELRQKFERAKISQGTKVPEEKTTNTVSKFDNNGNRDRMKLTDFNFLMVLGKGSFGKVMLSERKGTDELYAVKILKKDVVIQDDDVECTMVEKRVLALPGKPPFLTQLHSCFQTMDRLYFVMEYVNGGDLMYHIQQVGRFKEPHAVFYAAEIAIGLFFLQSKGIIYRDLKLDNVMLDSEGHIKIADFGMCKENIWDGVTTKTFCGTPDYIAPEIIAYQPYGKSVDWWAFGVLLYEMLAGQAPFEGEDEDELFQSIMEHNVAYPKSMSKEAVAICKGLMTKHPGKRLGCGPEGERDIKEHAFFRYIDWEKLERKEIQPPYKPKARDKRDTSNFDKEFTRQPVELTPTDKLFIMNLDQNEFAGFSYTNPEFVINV
SMILES,residual activity [1] [%],residual activity [2] [%],residual activity [3] [%],residual activity [4] [%],residual activity [5] [%],residual activity [6] [%],residual activity [7] [%],residual activity [8] [%],residual activity [9] [%],residual activity [10] [%]
NC(=O)c1ccc2[nH]c(-c3ccc(Oc4ccc(Cl)cc4)cc3)nc2c1,99,90,111,93,95,100,90,108,104,107
Cn1cnc2cc3c(Nc4cccc(Br)c4)ncnc3cc21,101,98,109,85,100,95,103,99,97,100
O=C1NC(=O)c2c1c1c3ccccc3[nH]c1c1[nH]c3cc(Br)ccc3c21,102,103,108,95,104,95,99,100,97,102
Oc1ccc(-c2nc(-c3ccc(F)cc3)c(-c3ccncc3)[nH]2)cc1,112,92,124,85,110,81,106,103,98,90
O=C(Nc1cccc(Nc2nccc(Nc3cccc(C(F)(F)F)c3)n2)c1)C1CC1,95,66,110,107,99,102,98,90,100,106
Oc1n[nH]c2nnc(-c3c(-c4ccccc4)nn4ccccc34)cc12,102,92,94,98,103,97,96,103,99,95
O=C1Nc2cc(Br)ccc2/C1=C1/Nc2ccccc2/C1=N\O,98,104,100,101,102,95,101,107,112,118
CC(=O)c1ccc(N2CCOCC2)cc1O,101,102,107,101,100,93,109,108,101,103
COc1ccc(C(=O)Nc2sc3c(c2C(N)=O)CCCC3)cc1OC,106,100,109,94,111,101,117,104,101,104
Cn1nc2c3c(cccc31)C(=O)c1ccccc1-2,101,97,107,104,109,103,90,101,104,108
O=C(Nc1cccc(Nc2cc(Nc3cccc(C(F)(F)F)c3)ncn2)c1)C1CC1,102,101,105,104,98,97,112,106,93,94
CC(C)n1cnc2/c(=N/c3cccc(Cl)c3)nc(NCCO)[nH]c21,101,63,104,89,101,100,99,70,96,82
Nc1nc(Nc2ccc(S(N)(=O)=O)cc2)nn1C(=S)Nc1c(F)cccc1F,51,18,84,38,88,78,71,66,10,9
O=C1NC(=O)/C(=C/c2ccc3c(c2)OC(F)(F)O3)S1,106,102,134,126,98,102,103,101,107,103
COc1ccc(OC)c2c(=S)c3ccccc3[nH]c12,102,101,89,115,106,97,96,91,103,98
O=C1NC(=O)c2cc(Nc3ccc(F)cc3)c(Nc3ccc(F)cc3)cc21,104,101,107,86,93,103,111,98,97,105
CNc1cc2c(Nc3cccc(Br)c3)ncnc2cn1,106,95,118,105,104,103,109,94,104,105
CCN(CC)CCCCN1c2ccccc2Oc2ccc(Cl)cc21,112,107,105,98,103,95,117,108,107,111
CC#CC(=O)Nc1cc2c(Nc3ccc(F)c(Cl)c3)ncnc2cn1,103,96,113,103,101,101,109,105,94,102
CC(=O)O/N=C1\C(=C2\C(=O)Nc3cc(Br)ccc32)Nc2ccccc21,105,101,122,122,105,94,97,109,98,108
Oc1c2ccccc2c2c3c(cccc13)N=N2,98,73,102,104,108,102,73,30,99,71
Ic1cccc(CSc2nnc(-c3ccncc3)o2)c1,96,95,107,102,95,92,97,104,100,101
O=c1cc(-c2cccc3c2Sc2ccccc2S3)oc(N2CCOCC2)c1,95,86,102,100,104,101,99,95,100,104
O=C(O)c1ccc2c3c1cccc3c(=O)n1c3ccccc3nc21,99,98,125,113,115,100,94,74,100,107

SMILES,residual activity [1] [%],residual activity [2] [%],residual activity [3] [%],residual activity [4] [%],residual activity [5] [%],residual activity [6] [%],residual activity [7] [%],residual activity [8] [%],residual activity [9] [%],residual activity [10] [%]
COc1ccc(S(=O)(=O)N(CCO)c2ccccc2CN(C)C/C=C/c2ccc(Cl)cc2)cc1,107,94,106,102,115,96,99,104,108,106
CC[n+]1c(/C=C/N(C)c2ccccc2)n(-c2ccccc2)c2ccc(-c3nc4ccccc4s3)cc21,112,103,103,97,96,92,115,110,100,102
CO[C@H]1[C@@H](OC)C[C@H](C)[C@@H](OC)C2=CC(=O)C=C(NC(=O)/C(C)=C/C=C/[C@H](OC)[C@@H](OC(N)=O)/C(C)=C/[C@@H]1C)C2=O,110,107,106,121,92,97,111,99,107,107
CO[C@H]1C[C@@H]2CC[C@@H](C)[C@@](O)(O2)C(=O)C(=O)N2CCCC[C@H]2C(=O)O[C@H]([C@H](C)C[C@@H]2CC[C@@H](O)[C@H](OC)C2)CC(=O)[C@H](C)/C=C(\C)[C@@H](O)[C@@H](OC)C(=O)[C@H](C)C[C@H](C)/C=C/C=C/C=C/1C,99,99,107,106,105,103,105,98,98,99
COc1cc2ncnc(Nc3ccc(Oc4ccccc4)cc3)c2cc1OC,91,96,120,126,104,104,105,97,103,107
c1ccc2c(-c3ccncc3)c[nH]c2c1,98,80,105,64,98,65,106,86,63,23
CCC(=O)Nc1ccc2ncnc(Nc3cccc(Br)c3)c2c1,100,91,117,99,108,104,109,100,101,113
O=Nc1c(-c2c(O)[nH]c3ccccc23)[nH]c2ccccc12,93,86,93,94,95,102,92,73,85,80
COc1ccc(CNc2nc(N(CCO)CCO)nc3c2ncn3C(C)C)cc1,34,13,87,86,87,79,97,86,60,27
C[C@@H](N)[C@H]1CC[C@H](C(=O)Nc2ccncc2)CC1,94,84,101,87,81,34,97,96,48,12
CO[C@@H]1[C@H](N(C)C(=O)c2ccccc2)C[C@H]2O[C@]1(C)n1c3ccccc3c3c4c(c5c6ccccc6n2c5c31)C(=O)NC4,36,14,66,14,61,45,15,6,21,9
CN(C)c1ccc(/C=C2\C(=O)Nc3ccccc32)cc1,103,101,114,112,94,98,113,102,88,101
O=[N+]([O-])c1ccc(-c2nc(-c3ccc(F)cc3)c(-c3ccncc3)[nH]2)cc1,110,99,107,97,107,96,–,114,104,103
Cn1cc(/C=C2\C(=O)Nc3ccc(S(N)(=O)=O)cc32)c2ccccc21,108,104,111,109,103,108,–,79,101,99
CCOc1cc2ncnc(Nc3cccc(Br)c3)c2cc1OCC,107,97,87,97,100,103,108,112,106,104
Cc1nc2cc3nc(-c4cccs4)cnc3cc2n1C,111,96,107,105,99,99,110,104,98,106
c1ccc(-c2n[nH]c3c2oc2ccccc23)cc1,–,–,–,–,96,98,–,–,–,–
COc1cc2ncc(-c3ccccc3)nc2cc1OC,–,–,131,124,97,96,–,–,–,–
Cc1nc(-c2ccccc2)c(-c2ccncc2)o1,113,101,109,95,106,101,108,–,101,90
Oc1ccc(Nc2nc(-c3ccc(Cl)cc3)cs2)cc1,110,101,–,112,121,101,102,105,105,110
N#C/C(=C(\N)Sc1ccc(N)cc1)c1ccccc1C(F)(F)F,107,96,114,104,114,99,98,104,99,104
COc1cc2ncnc(Nc3ccc(NC(=O)c4ccccc4)cc3)c2cc1OC,–,107,–,–,100,94,–,–,107,102
Cc1ccc(S(=O)(=O)/C=C/C#N)cc1,88,93,98,102,104,–,99,87,101,105
Cc1ccc(NC2=CC(=O)c3sc(C)nc3C2=O)cc1,106,105,98,88,112,101,102,108,103,102

SMILES,residual activity [1] [%],residual activity [2] [%],residual activity [3] [%],residual activity [4] [%],residual activity [5] [%],residual activity [6] [%],residual activity [7] [%],residual activity [8] [%],residual activity [9] [%],residual activity [10] [%]
O=C1Nc2ccccc2/C1=C1/Nc2ccccc2/C1=N\OCCC(O)CO (stereo unspecified),96,65,108,–,97,99,81,74,–,–
c1ccc(-c2n[nH]cc2-c2ccnc3ccccc23)nc1,–,–,–,–,101,94,–,–,94,92
CCN(CC)C(=O)c1ccc(Nc2nc(OCC3CCCCC3)c3nc[nH]c3n2)cc1,95,58,–,–,–,–,46,13,78,26
COc1cc2ncnc(Nc3ccc(O)c(Br)c3)c2cc1OC,107,109,97,83,94,97,102,100,100,81
Cc1cncc2cccc(S(=O)(=O)N3CCCN(C(=O)CN)C[C@H]3C)c12,99,85,82,31,95,51,–,–,7,3
Nc1n[nH]c2nnc(-c3c(-c4ccccc4)nn4ccccc34)cc12,97,91,99,96,102,93,98,98,22,4
O=C1c2ccccc2-[n+]2ccc3c([nH]c4ccccc43)c21,106,98,102,97,93,88,97,–,101,104
COc1cc2ncnc(N3CCN(C(=O)Nc4ccc(Oc5ccccc5)cc4)CC3)c2cc1OC,99,103,106,97,101,102,103,107,101,110
N#CCCc1ccc2c(c1)-c1[nH]c3ccc([N+](=O)[O-])cc3c1CC(=O)N2,–,–,–,–,–,–,–,–,68,57
Cc1cc(Nc2nc(-c3ccccc3)nc3ccccc23)n[nH]1,–,63,109,–,106,–,–,51,–,–
N#CC(C#N)=C(N)/C(C#N)=C/c1ccc(O)cc1,–,–,120,122,96,90,–,79,–,–
Cc1cccc(-c2[nH]c(C(C)(C)C)nc2-c2ccc3c(c2)OCO3)n1,–,–,–,–,–,–,–,–,98,101
O=c1c2ccccc2[nH]c(=S)n1CCN1CCC(=C(c2ccc(F)cc2)c2ccc(F)cc2)CC1,108,105,109,109,101,104,116,117,101,97
CN(C)CCCn1cc(C2=C(c3c[nH]c4ccccc34)C(=O)NC2=O)c2ccccc21,–,–,–,–,9,2,–,–,2,-1
O=C1NC(=O)/C(=C\c2ccc3nccnc3c2)S1,108,88,124,121,101,100,109,83,99,81
N#Cc1cnc2cnc(NCc3cccnc3)cc2c1Nc1ccc(F)c(Cl)c1,98,55,18,18,–,–,–,–,61,24
CC(C)n1cnc2c(NCc3ccccc3)nc(NCCCO)nc21,99,102,106,105,105,104,92,104,94,98
Nc1ccc2ncnc(NCCc3ccc(Oc4ccccc4)cc3)c2c1,103,103,137,113,118,104,87,111,106,111
Nc1cccc(-c2cc3c(Oc4cccc(O)c4)ncnc3[nH]2)c1,–,97,–,–,104,95,98,101,100,95
O=C1Nc2ccc(Br)cc2/C1=C\c1cc2c([nH]1)CCCC2,104,105,–,–,–,–,109,111,100,107
Cc1cc2ncc(-c3ccccc3)nc2cc1C,106,109,125,131,100,107,106,105,103,85
COc1cccc(-c2cc(=O)c3ccccc3o2)c1N,113,104,106,105,121,108,107,119,113,113

# Source: ChEMBL document CHEMBL2218924, “A broad activity screen in support of a chemogenomic map for kinase signalling research and drug discovery” (Biochem J, 2013)
